Assay [1] has as its system DLD1. Kind of assay: cell viability (CellTiter-Glo) relative to plate median (fraction of plate median); higher = more viable cells. Conditions: 5 µM; treatment time 24 h; reporter: 7TFP. The essentials: (§1)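 Values are well luminescence normalised to the plate median, from either a firefly luciferase or a CellTiterGlo readout on parallel plates. The cells, colorectal cancer lines stably transduced with lentiviral 7TFP or TCF4/Wnt firefly luciferase reporters, were treated with library compounds at a final 5 µM for 24 h. The mean of two independent replicates is listed.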
(In general: Cellular ATP, detected with luciferase, serves as a proxy for viable cell number.)

The subject of a further assay is HCT116. Described as above. The conditions noted are these: 5 µM; treatment time 24 h; reporter: TCF4/Wnt. The essentials: as §1
Assay [2] concerns SW480. The description is as above. Conditions: 5 µM; treatment time 24 h; reporter: 7TFP. The essentials: as §1
Assay [3] relates to DLD1. Kind of assay: TCF/Wnt firefly luciferase reporter signal relative to plate median (fraction of plate median); higher = higher Wnt reporter signal. The conditions noted are these: 5 µM; treatment time 24 h; reporter: 7TFP. The method, boiled down:
as §1
On the technique in general: Reporter assays use an easily measured gene product as a stand-in for the process of interest.

For assay [4], the system named is SW480. Described as above. Conditions: 5 µM; treatment time 24 h; reporter: 7TFP. The method, boiled down:
as §1

± gives the standard deviation of the averaged measurements.

For the compound `CCN(CCO)CCCC(C)Nc1ccnc2cc(Cl)ccc12` (stereo not given), the cell viability with DLD1 [1] is 1.05 ± 0.097; in the assay with HCT116, 0.998 ± 0.1; in the assay with SW480 [2], 0.986 ± 0.0057. Further, the results for the “TCF/Wnt firefly luciferase reporter signal” value in the assay on DLD1 [3] and in the assay on SW480 [4] were 1.02 ± 0.076 and 1.045 ± 0.0071, respectively.

For the compound `O=C1c2c(O)cccc2C([C@@H]2O[C@H](CO)[C@@H](O)[C@H](O)[C@H]2O)c2cc(CO)cc(O)c21` (stereo not given in full), the cell viability with DLD1 [1] is 1.05 ± 0.1; in the assay on HCT116, 1.1 ± 0.078; in the assay on SW480 [2], 1.015 ± 0.0071. For the same compound, the “TCF/Wnt firefly luciferase reporter signal” value in the assay with DLD1 [3] turned out to be 1.2 ± 0.021; in the assay with SW480 [4] it was 1.07 ± 0.05.

In the case of `CCCCCCCCCCCCCCCCCCCCCCO`, the cell viability worked out at 1.04 ± 0.076 with DLD1 [1], 0.941 ± 0.065 in the assay with HCT116 and 0.97 ± 0.036 in the assay with SW480 [2]. The “TCF/Wnt firefly luciferase reporter signal” value in the assay with DLD1 [3] amounted to 0.869 ± 0.032; in the assay with SW480 [4], 0.927 ± 0.066.

Turning to `COC(=O)Nc1nc2cc(Sc3ccccc3)ccc2[nH]1`, the values for the cell viability with DLD1 [1], with HCT116 and in the assay on SW480 [2] were 1.01 ± 0.014, 1.03 and 1.03 ± 0.05, respectively. Further, the “TCF/Wnt firefly luciferase reporter signal” value in the assay with DLD1 [3] is 0.99 ± 0.071; in the assay with SW480 [4] it was 0.995 ± 0.05.

As for `COc1ccc(C[C@H](N)C(=O)N[C@H]2[C@@H](O)[C@H](n3cnc4c(N(C)C)ncnc43)O[C@@H]2CO)cc1`, the cell viability with DLD1 [1] was determined as 0.892 ± 0.1; in the assay on HCT116, 0.908 ± 0.04; in the assay with SW480 [2], 0.9485 ± 0.00071. Besides, the “TCF/Wnt firefly luciferase reporter signal” value in the assay on DLD1 [3] was 0.999 ± 0.03; with SW480 [4], 1.05 ± 0.042.

For the compound `CC(=O)Oc1cccc(O)c1`, the cell viability is 1.01 ± 0.095 with DLD1 [1], 1.06 ± 0.042 with HCT116 and 1.07 ± 0.021 in the assay on SW480 [2]. Besides, the “TCF/Wnt firefly luciferase reporter signal” value in the assay with DLD1 [3] was 0.952 ± 0.097; in the assay with SW480 [4], 1.05 ± 0.028.

With `O=C1c2ccccc2C(=O)c2c(O)c(O)cc(O)c21`, the cell viability in the assay on DLD1 [1] was 1.02 ± 0.052; in the assay on HCT116, 0.96 ± 0.14; in the assay with SW480 [2] it was 1.09 ± 0.092. Further, the results for the “TCF/Wnt firefly luciferase reporter signal” value in the assay on DLD1 [3] and in the assay on SW480 [4] were 1.17 ± 0.028 and 0.873 ± 0.044, respectively.

As to `O=C(O)CCC(=O)OC[C@@H](NC(=O)C(Cl)Cl)[C@H](O)c1ccc([N+](=O)[O-])cc1`, the cell viability in the assay on DLD1 [1] worked out at 1 ± 0.12; with HCT116, 0.895 ± 0.04; in the assay with SW480 [2], 0.977 ± 0.027. Besides, the “TCF/Wnt firefly luciferase reporter signal” value was 0.838 ± 0.044 with DLD1 [3] and 0.97 ± 0.022 in the assay with SW480 [4].

As for `C[C@H]1[C@@H](O)O[C@@H]2O[C@@]3(C)CC[C@H]4[C@H](C)CC[C@@H]1[C@@]24OO3`, the cell viability came to 1.05 ± 0.09 with DLD1 [1], 0.746 ± 0.12 with HCT116 and 1.24 ± 0.05 with SW480 [2]. Besides, the “TCF/Wnt firefly luciferase reporter signal” value in the assay on DLD1 [3] is 0.761 ± 0.2; in the assay with SW480 [4] it was 1.01 ± 0.052.

Regarding `COc1c2ccoc2c(OC)c2oc(=O)ccc12`, the cell viability in the assay on DLD1 [1] is 0.95 ± 0.0099; in the assay on HCT116 it was 0.966 ± 0.16; in the assay on SW480 [2] it was 1.07 ± 0.028. In addition, the “TCF/Wnt firefly luciferase reporter signal” value in the assay on DLD1 [3] is 0.982 ± 0.11; in the assay with SW480 [4], 0.927 ± 0.017.

Consider `CCCCCC(=O)O[C@]1(C(C)=O)CC[C@H]2[C@@H]3CCC4=CC(=O)CC[C@]4(C)[C@H]3CC[C@@]21C`, for which the cell viability in the assay with DLD1 [1] turned out to be 0.993 ± 0.0099; in the assay on HCT116 it was 1.04 ± 0.057; with SW480 [2] it was 0.972 ± 0.018. Also, the “TCF/Wnt firefly luciferase reporter signal” value in the assay with DLD1 [3] was determined as 0.979 ± 0.087; with SW480 [4], 1.04 ± 0.021.

As to `CC(CN1c2ccccc2Sc2ccccc21)N(C)C` (stereo not given), the cell viability was found to be 1.09 ± 0.05 in the assay with DLD1 [1], 1.1 ± 0.064 in the assay on HCT116 and 1.08 ± 0.014 with SW480 [2]. The “TCF/Wnt firefly luciferase reporter signal” value in the assay on DLD1 [3] was found to be 1.05 ± 0.15; in the assay with SW480 [4], 1.115 ± 0.0071.

Turning to `CC(=O)O[C@H]1CC[C@]2(C)C3=CC(=O)[C@@]4(C)C(C[C@@H]5OC6(OCC(C)CC6Br)[C@@H](C)[C@@H]54)C3CC[C@H]2C1` (stereo partly drawn) [3beta-ACETOXY-23-BROMO-ISOALLOSPIROST-9 (11)-ENE-12-ONE], the figures for the cell viability with DLD1 [1], with HCT116 and with SW480 [2] were 1.04 ± 0.042, 1.11 ± 0.092 and 1.03 ± 0.05, respectively. The results for the “TCF/Wnt firefly luciferase reporter signal” value with DLD1 [3] and in the assay on SW480 [4] were 1.12 ± 0.099 and 1.1 ± 0.035, respectively.

Take `CC1=CC(=O)c2ccccc2C1=O`: the values for the cell viability in the assay on DLD1 [1], in the assay with HCT116 and in the assay with SW480 [2] were 1.04 ± 0.05, 0.955 ± 0.064 and 1.025 ± 0.0071, respectively. Further, the entries for the “TCF/Wnt firefly luciferase reporter signal” value in the assay on DLD1 [3] and in the assay with SW480 [4] were 1.02 ± 0.044 and 0.914 ± 0.013, respectively.

Values taken from the supplement of paper PMC6522484.
